Test results taken from the supplement of paper PMC10646978.
± gives the standard deviation.

Key:
Settings in all cases: modulator concentration 10 µM
[1] = system: RAW-Dual (murine macrophage reporter line); assay: NF-kB reporter (SEAP) activity fold change vs agonist alone; higher = enhanced NF-kB activity
In short: (§1)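 Overnight stimulation with a PRR agonist followed pre-incubation for 1 hour at 37 °C with compound at 10 μM final. This was done in RAW-Dual murine macrophage reporter cells seeded at 50 000 per well in 384-well plates. NF-κB (SEAP, QUANTI-Blue absorbance at 620 nm) and IRF (Lucia luciferase, QUANTI-Luc luminescence) were read from the supernatant. Each reporter's fold change relative to the mean agonist-only control on the same plate was averaged over replicate plates.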

[2] = system: RAW-Dual (murine macrophage reporter line); assay: IRF reporter (Lucia luciferase) activity fold change vs agonist alone; higher = enhanced IRF activity
In short: as §1

[3] = system: RAW-Dual (murine macrophage reporter line); assay: viability score (confluency relative to resting cells, overnight) (fraction); higher = more viable, active = viable (0.7 or more)
In short: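 Overnight exposure to 10 μM final compound was carried out on RAW-Dual macrophages in 384-well plates. IncuCyte software generated two confluency masks over all wells imaged with IncuCyte. The viability score gives confluency in relation to resting cells. A compound met the cutoff if each mask exceeded 70% of resting cells.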

[4] = agonist: CpG ODN 1826 0.5 ug/mL

## CSCCC(NC(C)=O)C(=O)N1CCc2nc3ccc(Cl)cn3c(=O)c2C1 (stereo not given)
[1]; [4]
  NF-kB reporter: 1.42 ± 0.35
[1]; agonist: LPS 0.1 ug/mL
  NF-kB reporter: 0.918 ± 0.047
[1]; agonist: MPLA […]
  NF-kB reporter: 1.06 ± 0.12
[2]; agonist: 3'3'-cGAMP 10 ug/mL
  IRF reporter: 1.01 ± 0.043
[2]; agonist: LPS 0.1 ug/mL
  IRF reporter: 1.24 ± 0.17
[2]; agonist: MPLA […]
  IRF reporter: 1.29 ± 0.21
[3]
  viability score: 0.986 (active)

## CCN(CC)c1ccc(C=Nn2nnnc2N)c(O)c1
[1]; [4]
  NF-kB reporter: 1.01 ± 0.078
[1]; agonist: LPS 0.1 ug/mL
  NF-kB reporter: 0.869 ± 0.1
[1]; agonist: MPLA […]
  NF-kB reporter: 1.13 ± 0.11
[2]; agonist: 3'3'-cGAMP 10 ug/mL
  IRF reporter: 0.942 ± 0.039
[2]; agonist: LPS 0.1 ug/mL
  IRF reporter: 1.06 ± 0.13
[2]; agonist: MPLA […]
  IRF reporter: 1.44 ± 0.29
[3]
  viability score: 0.955 (active)

## COc1ccc(N2CC(C(=O)NCc3ccccc3C(F)(F)F)CC2=O)cc1 (stereo not given)
[1]; [4]
  NF-kB reporter: 1 ± 0.11
[1]; agonist: LPS 0.1 ug/mL
  NF-kB reporter: 1.07 ± 0.085
[1]; agonist: MPLA […]
  NF-kB reporter: 0.935 ± 0.041
[2]; agonist: 3'3'-cGAMP 10 ug/mL
  IRF reporter: 1.03 ± 0.051
[2]; agonist: LPS 0.1 ug/mL
  IRF reporter: 1.2 ± 0.1
[2]; agonist: MPLA […]
  IRF reporter: 1.14 ± 0.29
[3]
  viability score: 1 (active)

## O=C1CCc2cc(OCCCCc3nnnn3C3CCCCC3)ccc2N1
[1]; [4]
  NF-kB reporter: 1.52 ± 0.27
[1]; agonist: LPS 0.1 ug/mL
  NF-kB reporter: 1.24 ± 0.38
[1]; agonist: MPLA […]
  NF-kB reporter: 1.18 ± 0.2
[2]; agonist: 3'3'-cGAMP 10 ug/mL
  IRF reporter: 1.01 ± 0.043
[2]; agonist: LPS 0.1 ug/mL
  IRF reporter: 1.32 ± 0.2
[2]; agonist: MPLA […]
  IRF reporter: 1.32 ± 0.12
[3]
  viability score: 0.991 (active)

## NC(=O)c1nc(F)cnc1O
[1]; [4]
  NF-kB reporter: 1.06 ± 0.25
[1]; agonist: LPS 0.1 ug/mL
  NF-kB reporter: 1.04 ± 0.051
[1]; agonist: MPLA […]
  NF-kB reporter: 2.37 ± 1.4
[2]; agonist: 3'3'-cGAMP 10 ug/mL
  IRF reporter: 0.897 ± 0.031
[2]; agonist: LPS 0.1 ug/mL
  IRF reporter: 1.27 ± 0.14
[2]; agonist: MPLA […]
  IRF reporter: 1.39 ± 0.14
[3]
  viability score: 1.01 (active)

## COc1ccc(C(C)NC(=O)c2[nH]nnc2-c2ccc(F)cc2)cc1 (stereo not given)
[1]; [4]
  NF-kB reporter: 1.17 ± 0.066
[1]; agonist: LPS 0.1 ug/mL
  NF-kB reporter: 0.983 ± 0.14
[1]; agonist: MPLA […]
  NF-kB reporter: 1.01 ± 0.054
[2]; agonist: 3'3'-cGAMP 10 ug/mL
  IRF reporter: 0.669 ± 0.026
[2]; agonist: LPS 0.1 ug/mL
  IRF reporter: 1.01 ± 0.094
[2]; agonist: MPLA […]
  IRF reporter: 0.958 ± 0.15
[3]
  viability score: 0.997 (active)

## CN1C(=O)C(=NNC(=O)c2ccccc2Cl)c2cc(Br)cc(Br)c21
[1]; [4]
  NF-kB reporter: 1.13 ± 0.091
[1]; agonist: LPS 0.1 ug/mL
  NF-kB reporter: 0.997 ± 0.081
[1]; agonist: MPLA […]
  NF-kB reporter: 1.03 ± 0.057
[2]; agonist: 3'3'-cGAMP 10 ug/mL
  IRF reporter: 0.897 ± 0.15
[2]; agonist: LPS 0.1 ug/mL
  IRF reporter: 1.12 ± 0.078
[2]; agonist: MPLA […]
  IRF reporter: 1.01 ± 0.32
[3]
  viability score: 1 (active)

## Cc1cccc(Oc2ccc(NC(=O)c3ccco3)cc2)c1
[1]; [4]
  NF-kB reporter: 0.777 ± 0.18
[1]; agonist: LPS 0.1 ug/mL
  NF-kB reporter: 0.981 ± 0.081
[1]; agonist: MPLA […]
  NF-kB reporter: 1 ± 0.095
[2]; agonist: 3'3'-cGAMP 10 ug/mL
  IRF reporter: 0.516 ± 0.037
[2]; agonist: LPS 0.1 ug/mL
  IRF reporter: 1.07 ± 0.24
[2]; agonist: MPLA […]
  IRF reporter: 1.27 ± 0.14
[3]
  viability score: 0.97 (active)

## O=C(NCC(O)(c1ccccc1)C(F)(F)F)c1ccc(Br)o1 (stereo not given)
[1]; [4]
  NF-kB reporter: 0.943 ± 0.054
[1]; agonist: LPS 0.1 ug/mL
  NF-kB reporter: 0.86 ± 0.12
[1]; agonist: MPLA […]
  NF-kB reporter: 0.929 ± 0.036
[2]; agonist: 3'3'-cGAMP 10 ug/mL
  IRF reporter: 0.858 ± 0.038
[2]; agonist: LPS 0.1 ug/mL
  IRF reporter: 1.04 ± 0.065
[2]; agonist: MPLA […]
  IRF reporter: 1.05 ± 0.15
[3]
  viability score: 0.948 (active)

## O=C(Oc1ccc2oc(=O)sc2c1)c1ccccc1
[1]; [4]
  NF-kB reporter: 0.969 ± 0.2
[1]; agonist: LPS 0.1 ug/mL
  NF-kB reporter: 0.917 ± 0.091
[1]; agonist: MPLA […]
  NF-kB reporter: 0.862 ± 0.1
[2]; agonist: 3'3'-cGAMP 10 ug/mL
  IRF reporter: 0.325 ± 0.017
[2]; agonist: LPS 0.1 ug/mL
  IRF reporter: 1.26 ± 0.13
[2]; agonist: MPLA […]
  IRF reporter: 1.36 ± 0.22
[3]
  viability score: 0.632 (inactive)

## CCCCc1ncc(/C=C(\Cc2cccs2)C(=O)O)n1Cc1ccc(C(=O)O)cc1.CS(=O)(=O)O
[1]; [4]
  NF-kB reporter: 1.08 ± 0.081
[1]; agonist: LPS 0.1 ug/mL
  NF-kB reporter: 1.11 ± 0.055
[1]; agonist: MPLA […]
  NF-kB reporter: 1.03 ± 0.039
[2]; agonist: 3'3'-cGAMP 10 ug/mL
  IRF reporter: 0.927 ± 0.062
[2]; agonist: LPS 0.1 ug/mL
  IRF reporter: 0.973 ± 0.077
[2]; agonist: MPLA […]
  IRF reporter: 0.836 ± 0.079
[3]
  viability score: 1 (active)

## CCn1c(C=Nn2cnnc2)nc2ccccc21
[1]; [4]
  NF-kB reporter: 0.929 ± 0.11
[1]; agonist: LPS 0.1 ug/mL
  NF-kB reporter: 1.08 ± 0.072
[1]; agonist: MPLA […]
  NF-kB reporter: 0.943 ± 0.036
[2]; agonist: 3'3'-cGAMP 10 ug/mL
  IRF reporter: 0.972 ± 0.23
[2]; agonist: LPS 0.1 ug/mL
  IRF reporter: 0.903 ± 0.048
[2]; agonist: MPLA […]
  IRF reporter: 0.911 ± 0.068
[3]
  viability score: 0.995 (active)

## CN1CCN(CCCN2c3ccccc3Sc3ccc(Cl)cc32)CC1 [Prestw-399]
[1]; [4]
  NF-kB reporter: 0.442 ± 0.026
[1]; agonist: LPS 0.1 ug/mL
  NF-kB reporter: 0.845 ± 0.073
[1]; agonist: MPLA […]
  NF-kB reporter: 1.73 ± 0.048
[2]; agonist: 3'3'-cGAMP 10 ug/mL
  IRF reporter: 1.23 ± 0.051
[2]; agonist: LPS 0.1 ug/mL
  IRF reporter: 1.1 ± 0.085
[2]; agonist: MPLA […]
  IRF reporter: 1.46 ± 0.15
[3]
  viability score: 0.114 (inactive)

## CCOC(=O)C1=C[C@]2(CC)CCCN3CCc4c(n1c1ccccc41)[C@@H]32
[1]; [4]
  NF-kB reporter: 0.825 ± 0.057
[1]; agonist: LPS 0.1 ug/mL
  NF-kB reporter: 0.946 ± 0.077
[1]; agonist: MPLA […]
  NF-kB reporter: 0.994 ± 0.07
[2]; agonist: 3'3'-cGAMP 10 ug/mL
  IRF reporter: 0.998 ± 0.045
[2]; agonist: LPS 0.1 ug/mL
  IRF reporter: 1.21 ± 0.15
[2]; agonist: MPLA […]
  IRF reporter: 1.4 ± 0.46
[3]
  viability score: 0.949 (active)

## Cc1ccc(-n2ncc3c(SCC(=O)NC(C)(C)C)ncnc32)c(C)c1
[1]; [4]
  NF-kB reporter: 1.01 ± 0.082
[1]; agonist: LPS 0.1 ug/mL
  NF-kB reporter: 1.16 ± 0.1
[1]; agonist: MPLA […]
  NF-kB reporter: 1.05 ± 0.047
[2]; agonist: 3'3'-cGAMP 10 ug/mL
  IRF reporter: 0.644 ± 0.026
[2]; agonist: LPS 0.1 ug/mL
  IRF reporter: 0.95 ± 0.048
[2]; agonist: MPLA […]
  IRF reporter: 1.22 ± 0.18
[3]
  viability score: 0.996 (active)
